# Measured values reported in PubChem BioAssay (NCATS).
# Results filed as inconclusive are left out. Where a call stands in place of a potency, no number is given. Values without a mark were called inactive. Calls of active or inactive are those of the source. Calls come from the whole dose curve; as a rule, active = well fitted curve in the direction sought with a large enough effect; inconclusive = small, poorly fitted or top-dose-only effect, or another doubt; inactive = no such curve, though single readings can be large; an effect the other way counts as inactive or inconclusive. Square brackets hold non-standard residues; d marks the D form. Peptide text beside a SMILES is read from it. * marks the point of attachment. ξ: configuration not given here. ξPhe(βξ-Me) = CC(c1ccccc1)C(N)C(=O)O; AMC = Cc1cc(=O)oc2cc(N*)ccc12; Cbz = O=C(OCc1ccccc1)*; GABA = NCCCC(=O)O
# Molecular target: Cellular tumor antigen p53 (Homo sapiens) (UniProt P04637)
# Assay: Primary qHTS for small molecule compounds that upregulate eGFP-tagged delta133p53alpha (in N-terminal) cells. (AID 2060322); note: nearly all actives have a fitted effect of over 75% in size
# Settings: NCI-H358 eGFP-delta133p53alpha fluorescence, 24 h; activation: stronger effect = higher value
# How it was run: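 NCI-H358 cells pre-induced 24 h with 10 ng/ml doxycycline to express N-terminal eGFP-delta133p53alpha, then dosed 24 h at 37C without doxycycline; fixed, Hoechst-stained, GFP intensity by laser scanning cytometry, normalized to DMSO (0%) and 57.5 uM 5-azacytidine (100%).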
# Sequence of Cellular tumor antigen p53 (Homo sapiens) (P04637 whole entry, looked up): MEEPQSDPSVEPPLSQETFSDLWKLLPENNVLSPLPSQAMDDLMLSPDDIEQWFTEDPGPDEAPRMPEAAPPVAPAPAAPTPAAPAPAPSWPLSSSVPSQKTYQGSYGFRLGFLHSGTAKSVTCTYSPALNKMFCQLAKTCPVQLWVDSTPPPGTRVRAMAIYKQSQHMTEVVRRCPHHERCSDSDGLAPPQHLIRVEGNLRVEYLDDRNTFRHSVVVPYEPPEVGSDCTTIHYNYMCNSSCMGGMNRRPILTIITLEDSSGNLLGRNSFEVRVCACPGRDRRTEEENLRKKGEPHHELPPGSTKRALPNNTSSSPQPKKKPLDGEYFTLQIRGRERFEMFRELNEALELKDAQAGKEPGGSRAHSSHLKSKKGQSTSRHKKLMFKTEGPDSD
row,Compound,activation [%]
1,C/C=C1/[C@H](O[C@@H]2O[C@H](CO)[C@@H](O)[C@H](O)[C@H]2O)OC=C(C(=O)OC)[C@H]1CC(=O)OCCc1ccc(O)c(O)c1,5.34
2,COC(=O)C1=CO[C@@H](O[C@@H]2O[C@H](CO)[C@@H](O)[C@H](O)[C@H]2O)[C@@H]2[C@@H](C(=O)O)CC[C@H]12,-5.34
3,CC(C)CC1NC(=O)C(C(C)c2ccccc2)NC(=O)C(C(C)C)NC(=O)C(C)NC(=O)CCCNC(=O)C(Cc2c[nH]c3ccccc23)NC(=O)C(C)NC1=O (stereo not drawn) (cyclo([GABA]AV[ξPhe(βξ-Me)]LAW); configuration not given here),8.4
4,C=C1C(=O)O[C@@H]2C=C(COC(C)=O)CC/C=C(\CO)CC[C@@H]12,3.82
5,C[C@@H]1CCO[C@H]2Cn3cc(C(=O)NCc4ccc(F)cc4F)c(=O)c(O)c3C(=O)N12,32.3
6,CC(C)(C)NCc1cc(Nc2ccnc3cc(Cl)ccc23)c2c(c1O)CCCC2,-11
7,CC(C)=CCCC1(C)Oc2cc3c(c4c2C2C(O4)C(C)(O)CCC21)CN(C(CCC(=O)O)C(=O)O)C3=O (stereo not drawn),-3.05
8,COC(=O)C1C(c2ccc(O)cc2)C(C(=O)O)C1c1ccc(O)cc1 (stereo not drawn),-18.3
9,O=C(c1ccc(OC(F)F)c(C#Cc2ccccn2)c1)N1Cc2cccnc2C1,4.77
10,C[C@@H](c1nc(-c2ccc(C#N)cc2)cs1)[C@](O)(Cn1cncn1)c1cc(F)ccc1F,-2.33
11,C=C(C(=O)O)C1CC2=C(C)CCCC2(C)C[C@@H]1O (stereo partly drawn),-16.1
12,Cc1cc(=O)oc2cc(NC(=O)[C@H](CCC(=O)O)NC(=O)[C@H](CC(C)C)NC(=O)[C@H](CC(C)C)NC(=O)OCc3ccccc3)ccc12 (Cbz-Leu-Leu-Glu-{AMC}),2.33
13,CCCC(CCC)C(=O)NCc1ccc2c(cnn2-c2ccccc2OC)c1,-5.25
14,CCCCCOC(=O)Nc1nc(=O)n(C2O[C@H](C)[C@@H](O)[C@H]2O)cc1F (stereo partly drawn),-11.7
15,CC1CCCC(O)CC(=O)c2c(O)cc(O)cc2CC(=O)O1 (stereo not drawn),4.58
16,CC1OC(OC2C(CO)OC(OCC3OC(OC(=O)C45CCC(C)(C)CC4C4=CCC6C7(C)CCC(OC8OC(CO)C(O)C(OC9OC(CO)C(O)C(O)C9O)C8O)C(C)(C)C7CCC6(C)C4(C)CC5)C(O)C(O)C3O)C(O)C2O)C(O)C(O)C1OC1OC(CO)C(O)C(O)C1O (stereo not drawn),-2.29
17,CC(=O)OC(C)(C)/C=C/C(=O)[C@](C)(O)C1[C@H](O)C[C@@]2(C)[C@@H]3CC=C4[C@@H](C[C@H](O[C@@H]5O[C@H](CO)[C@@H](O)[C@H](O)[C@H]5O)C(=O)C4(C)C)[C@]3(C)C(=O)C[C@]12C (stereo partly drawn),-10.7
18,C/C=C(/C)C(=O)OC1CC(C)(C)CC2C3=CCC4C5(C)CCC(O[C@@H]6O[C@H](C(=O)O)[C@@H](O)[C@H](O)[C@H]6O[C@@H]6O[C@H](CO)[C@H](O)[C@H](O[C@@H]7OC[C@H](O)[C@H](O)[C@H]7O[C@@H]7O[C@H](CO)[C@@H](O)[C@H](O)[C@H]7O)[C@H]6O)C(C)(C)C5CCC4(C)C3(C)C(O)C(O)C12CO (stereo partly drawn),0.893

# Molecular target: Aldehyde dehydrogenase, mitochondrial (Homo sapiens) (UniProt P05091)
# Assay: qHTS for Inhibitors of the Aldehyde Dehydrogenase Family (ALDH2) Primary screen (AID 2061308); note: nearly all actives have a fitted effect of over 55% in size
# Settings: ALDH2 enzyme inhibition qHTS, 1536-well; series mostly up to 56 µM
Compound,Potency,"activity change, negative = inhibition"
C/C(=C\CC[C@@H](C)[C@H]1CC(O)[C@@]2(C)C3CC[C@H]4C(C)(C)[C@@H](OC5OCC(O)C(O)C5OC5OC(CO)C(O)C(O)C5O)CC[C@@]45C[C@@]35CC(O)[C@]12C)C(=O)O (stereo partly drawn),inactive,
C/C(=C\CCC(C(=O)O)C1CCC2(C)C3=C(CCC12C)C1(C)CCC(=O)C(C)(C)C1CC3)C(=O)O (stereo not drawn),inactive,
C[C@@H](O)[C@H](N)C(=O)N1CCC[C@H]1C(=O)N1CCC[C@H]1C(=O)N[C@H](C(N)=O)[C@@H](C)O (H-TPPT-NH2),,5.09% [at 11.2 µM]
CNC(=O)c1ccccc1Sc1ccc2c(/C=C/c3ccccn3)n[nH]c2c1,inactive,
CC(C)CC1(C(=O)OCc2ccc(O[C@@H]3O[C@H](CO)[C@@H](O)[C@H](O)[C@H]3O)cc2)CC(=O)OC(C(=O)O)CC(=O)OCC2OC(O1)C(OC(=O)/C=C/c1ccc(O)cc1)C(O)C2O (stereo partly drawn),inactive,
CC(C#N)C(C)O[C@@H]1O[C@H](CO)[C@@H](O)[C@H](O)[C@H]1O (stereo partly drawn),inactive,
COCC(c1ccc(C(F)(F)F)cc1)N1CCN(C2(C)CCN(C(=O)c3c(C)ncnc3C)CC2)CC1C (stereo not drawn),inactive,
COC(=O)C1=CO[C@@H](O[C@@H]2O[C@H](CO)[C@@H](O)[C@H](O)[C@H]2O)[C@H]2[C@@H]1C=C[C@@]21C=C([C@H](C)O)C(=O)O1,inactive,
Cc1cc2c(c(=O)o1)C=C1CC[C@H]([C@H](C)Cn3cnc(=N)c4[nH]cnc43)C[C@@H]1O2,inactive,
CC(C)=C[C@@H]1[C@H](CO[C@@H]2O[C@H](CO)[C@@H](O)[C@H](O)[C@H]2O)C1(C)C,inactive,
C=C1C[C@@]23CCC4[C@@](C)(CCC[C@@]4(C)C(=O)OC)C2CC[C@@H]1C3 (stereo partly drawn),inactive,
COc1cccc2c1CCC[C@H]2CN(C)CCc1ccc2ccoc2c1,inactive,
C=CC(C)(O)CC/C=C(/C)C(=O)OC1C(OC2OCC(OC3OC(CO)C(O)C(O)C3O)C(OC3OCC(O)C(OC4OC(C)C(O)C(O)C4O)C3O)C2O)COC(OC(=O)C23CCC(C)(C)CC2C2=CCC4C5(C)CCC(OC6OC(CO)C(OC7OC(CO)C(O)C(OC8OCC(O)C(O)C8O)C7O)C(O)C6O)C(C)(C)C5CCC4(C)C2(C)CC3O)C1O (stereo not drawn),,0.572% [at 11.2 µM]
C=C1C2(C)CC3C4(C)OC(C5OC56C4=CC(=O)OC6(C)C)C3(C)C13C(=O)OC(C)C3(O)C2=O (stereo not drawn),inactive,
CCOC(=O)c1c(C)nn(-c2cccc([N+](=O)[O-])c2)c1C,inactive,
C[C@@H]1O[C@@H](OC[C@H]2O[C@@H](Oc3cc(O)cc4c3C(=O)C(O)(Cc3ccc(O)cc3)O4)[C@H](O)[C@@H](O)[C@@H]2O)[C@H](O)[C@H](O)[C@H]1O (stereo partly drawn),inactive,
C=C1CCC2(OC1)OC1CC3C4CC=C5CC(O)CC(O[C@@H]6OC[C@@H](O)[C@H](O)[C@H]6O)C5(C)C4CCC3(C)C1(O)C2C (stereo partly drawn),inactive,
C[C@@H]1O[C@@H](O[C@@H]2[C@@H](O)[C@H](O[C@@H]3[C@@H](O)[C@@H](O)[C@H](O[C@H]4[C@H](OC(=O)[C@]56CCC(C)(C)C[C@H]5C5=CCC7[C@@]8(C)C[C@H](O)[C@H](O[C@@H]9O[C@@H](C)[C@H](O)[C@@H](O)[C@H]9O)[C@@](C)(CO)C8CC[C@@]7(C)[C@]5(C)C[C@H]6O)O[C@H](C)[C@H](O)[C@@H]4O)O[C@H]3C)OC[C@H]2O)[C@H](O)[C@H](O)[C@H]1O (stereo partly drawn),,0.778% [at 11.2 µM]
CC1=CC(=O)CC(C)(C)C1CCC(C)O[C@@H]1O[C@H](CO[C@@H]2OC[C@@H](O)[C@H](O)[C@H]2O)[C@@H](O)[C@H](O)[C@H]1O (stereo partly drawn),inactive,
CC(=O)OC1C(=O)C2C3OCC4=C3[C@@](C)(CC[C@@H]4O)CC[C@]2(C)[C@H]1C(C)C (stereo partly drawn),inactive,

Compound,Potency,"activity change, negative = inhibition"
Cn1ccc(NC(=O)c2cc(Oc3ccc(C(=O)N4CCC4)c(F)c3)c3c(c2)OC(C)(C)C3)n1,inactive,
CC1CC[C@]2(C(=O)O)CC[C@]3(C(=O)O)C(=CCC4[C@@]5(C)CC[C@H](OC6OC(C)C(O)C(OC7OC(CO)C(O)C(O)C7O)C6O)C(C)(C)C5CC[C@]43C)C2C1C (stereo partly drawn),inactive,
C/C=C1/[C@H](O[C@@H]2O[C@H](CO)[C@@H](O)[C@H](O)[C@H]2O)OC=C(C(=O)OC)[C@H]1CC(=O)OCCc1ccc(O)c(O)c1,inactive,
COC(=O)C1=CO[C@@H](O[C@@H]2O[C@H](CO)[C@@H](O)[C@H](O)[C@H]2O)[C@@H]2[C@@H](C(=O)O)CC[C@H]12,inactive,
CC(C)CC1NC(=O)C(C(C)c2ccccc2)NC(=O)C(C(C)C)NC(=O)C(C)NC(=O)CCCNC(=O)C(Cc2c[nH]c3ccccc23)NC(=O)C(C)NC1=O (stereo not drawn) (cyclo([GABA]AV[ξPhe(βξ-Me)]LAW); configuration not given here),inactive,
C=C1C(=O)O[C@@H]2C=C(COC(C)=O)CC/C=C(\CO)CC[C@@H]12,inactive,
C[C@@H]1CCO[C@H]2Cn3cc(C(=O)NCc4ccc(F)cc4F)c(=O)c(O)c3C(=O)N12,inactive,
CC(C)(C)NCc1cc(Nc2ccnc3cc(Cl)ccc23)c2c(c1O)CCCC2,,-0.555% [at 0.464 µM]
CC(C)=CCCC1(C)Oc2cc3c(c4c2C2C(O4)C(C)(O)CCC21)CN(C(CCC(=O)O)C(=O)O)C3=O (stereo not drawn),inactive,
COC(=O)C1C(c2ccc(O)cc2)C(C(=O)O)C1c1ccc(O)cc1 (stereo not drawn),inactive,
O=C(c1ccc(OC(F)F)c(C#Cc2ccccn2)c1)N1Cc2cccnc2C1,inactive,
C[C@@H](c1nc(-c2ccc(C#N)cc2)cs1)[C@](O)(Cn1cncn1)c1cc(F)ccc1F,inactive,
C=C(C(=O)O)C1CC2=C(C)CCCC2(C)C[C@@H]1O (stereo partly drawn),inactive,
Cc1cc(=O)oc2cc(NC(=O)[C@H](CCC(=O)O)NC(=O)[C@H](CC(C)C)NC(=O)[C@H](CC(C)C)NC(=O)OCc3ccccc3)ccc12 (Cbz-Leu-Leu-Glu-{AMC}),inactive,
CCCC(CCC)C(=O)NCc1ccc2c(cnn2-c2ccccc2OC)c1,inactive,
CCCCCOC(=O)Nc1nc(=O)n(C2O[C@H](C)[C@@H](O)[C@H]2O)cc1F (stereo partly drawn),inactive,
CC1CCCC(O)CC(=O)c2c(O)cc(O)cc2CC(=O)O1 (stereo not drawn),inactive,
CC1OC(OC2C(CO)OC(OCC3OC(OC(=O)C45CCC(C)(C)CC4C4=CCC6C7(C)CCC(OC8OC(CO)C(O)C(OC9OC(CO)C(O)C(O)C9O)C8O)C(C)(C)C7CCC6(C)C4(C)CC5)C(O)C(O)C3O)C(O)C2O)C(O)C(O)C1OC1OC(CO)C(O)C(O)C1O (stereo not drawn),,-2.7% [at 11.2 µM]
CC(=O)OC(C)(C)/C=C/C(=O)[C@](C)(O)C1[C@H](O)C[C@@]2(C)[C@@H]3CC=C4[C@@H](C[C@H](O[C@@H]5O[C@H](CO)[C@@H](O)[C@H](O)[C@H]5O)C(=O)C4(C)C)[C@]3(C)C(=O)C[C@]12C (stereo partly drawn),inactive,
C/C=C(/C)C(=O)OC1CC(C)(C)CC2C3=CCC4C5(C)CCC(O[C@@H]6O[C@H](C(=O)O)[C@@H](O)[C@H](O)[C@H]6O[C@@H]6O[C@H](CO)[C@H](O)[C@H](O[C@@H]7OC[C@H](O)[C@H](O)[C@H]7O[C@@H]7O[C@H](CO)[C@@H](O)[C@H](O)[C@H]7O)[C@H]6O)C(C)(C)C5CCC4(C)C3(C)C(O)C(O)C12CO (stereo partly drawn),,-0.94% [at 11.2 µM]
